{"source": "PubChem BioAssay", "data": [{"system": "PRMT1 (protein arginine N-methyltransferase 1)", "experiment": "PRMT1 binders on small-molecule microarrays, primary screen, biochemical, small-molecule microarray, 635 nm fluorescence (AID 1088);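 note: binding of Prmt1 protein to compounds spotted on small-molecule microarray slides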", "conditions": "small-molecule microarray binding, higher = more signal", "values": [{"smiles": "O=C1C[C@@](C(=O)O)(c2ccc([N+](=O)[O-])cc2)[C@@H](c2ccc(CO)cc2)N1CC12CC3CC(CC(C3)C1)C2", "composite z-score": 1.54}, {"smiles": "Cc1ccc(S[C@]2(C(=O)O)CC(=O)N(Cc3ccccc3C(F)(F)F)[C@@H]2c2ccc(CO)cc2)cc1", "composite z-score": 0.667}, {"smiles": "COC(=O)c1ccc(OC)c(/C=C\\CC(CCc2ccccc2)OC(C)=O)c1", "note": "(stereo unspecified)", "composite z-score": -0.0961}, {"smiles": "C#CCNS(=O)(=O)N(C)C", "composite z-score": 0.392}, {"smiles": "O=C1CSC(c2cccc([N+](=O)[O-])c2)N1c1ccccc1", "note": "(stereo unspecified)", "composite z-score": 0.0447}, {"smiles": "CCN(CC)c1ccc(N2CC=CC34O[C@@H]5/C=C\\CCCOC(=O)C5[C@H]3C(=O)N(CCCCCO)[C@@H]4C2=O)cc1", "note": "(stereo partly specified)", "composite z-score": -0.752}, {"smiles": "OCc1ccc(-c2cc[n+](Cc3cccc(OC(F)(F)F)c3)cc2)cc1", "composite z-score": 1.26}, {"smiles": "COCC1=C([C@H](O)CCc2ccccc2)[C@H](CO)[C@@H]2C(=O)N(C)C(=O)[C@@H]2C1", "composite z-score": 0.267}, {"smiles": "COC(=O)[C@@]1(Cc2ccc(F)cc2)[C@H]2c3cc(C(=O)N(C)C)n(Cc4ccc(C)c(F)c4F)c3C[C@H]2CN1C(=O)c1ccccc1", "composite z-score": -0.495}, {"smiles": "CCOC(=O)C[C@H]1[C@H](OC(=O)c2ccc(C(=O)c3ccccc3)cc2)[C@@H](NC(=O)C2CCCCC2)c2cc(OCCCO)ccc2N1C(=O)Cc1ccc(OC)cc1", "composite z-score": 0.623}, {"smiles": "CCCN1C(=O)[C@@]2(Cc3ccccc3)N=C(c3ccc(OCCCO)cc3)O[C@H]2c2ccccc21", "composite z-score": 1.54}, {"smiles": "O=C1C2C=CC(C(O)c3ccccn3)N(Nc3ccccc3)C2C(=O)N1c1ccccc1", "note": "(stereo unspecified)", "composite z-score": 0.207}, {"smiles": "COc1cc(C(O)C2C=CC3C(=O)N(C)C(=O)C3N2NC(=O)OC(C)(C)C)cc(OC)c1OC", "note": "(stereo unspecified)", "composite z-score": 1.09}, {"smiles": "COCC(=C=CC[C@@H](O)c1ccccc1OCCO)C[C@@H](O)c1ccccn1", "composite z-score": 1.29}, {"smiles": "C[N+](C)(C)CCCC[C@@H]1NC(=O)[C@@H]2C[C@H](C(=O)O)[C@H](c3cccc(OCCO)c3)N2C1=O", "composite z-score": 0.583}, {"smiles": "C=CCC(OC(C)=O)[C@@H]1[C@@H](N(Cc2ccc(-c3cccc(C(F)(F)F)c3)o2)C(=O)c2cccc3ccccc23)c2cc(OCCCO)ccc2N1C(=O)c1ccc(-c2ccccc2)cc1", "note": "(stereo partly specified)", "composite z-score": -0.496}, {"smiles": "COCCCNC(=O)[C@@]1(C)c2ccccc2C(=O)N(c2ccc(C)cn2)[C@H]1c1ccc(CO)cc1", "composite z-score": 0.194}, {"smiles": "COCCCNC(=O)[C@@]1(Cc2ccccc2CN=[N+]=[N-])N=C(c2ccc(OCCCO)cc2)O[C@H]1c1ccccc1N=[N+]=[N-]", "composite z-score": 1.31}, {"smiles": "CC1(C)[C@@H]2CC(C(O)C3C=CC4C(=O)N(c5ccccc5)C(=O)C4N3Nc3ccccc3F)=C[C@@H]1C2", "note": "(stereo partly specified)", "composite z-score": 1.53}, {"smiles": "CCOC(=O)C[C@H]1[C@H](OC(=O)Cc2ccc3c(c2)OCO3)[C@@H](NC(=O)c2ccccc2)c2cc(OCCCO)ccc2N1C(=O)c1ccc2ccccc2n1", "composite z-score": 0.4}, {"smiles": "C=CC[C@]1(C(=O)NCC(O)CO)N=C(c2ccc(OCCCO)cc2)O[C@H]1c1ccccc1N=[N+]=[N-]", "note": "(stereo partly specified)", "composite z-score": 1.03}, {"smiles": "C=C(COC)C(=O)CC[C@H](OC(=O)c1ccccc1-c1ccccc1C(=O)O)c1ccc(OCCO)cc1", "composite z-score": 1.55}, {"smiles": "COC(=O)[C@@]1(Cc2ccc(OC)cc2)[C@H]2c3cc(C(=O)N(C)C)n(Cc4cc(F)c(F)c(F)c4)c3C[C@H]2CN1C(=O)c1ccccc1", "composite z-score": 0.456}, {"smiles": "C=CCC(OC(C)=O)[C@@H]1[C@@H](N(Cc2ccc(-c3ccccc3)cc2)C(=O)Cc2ccc(OC)cc2)c2cc(OCCCO)ccc2N1C(=O)c1ccc(-c2ccccc2)cc1", "note": "(stereo partly specified)", "composite z-score": -0.0413}, {"smiles": "COc1ccc(CCNC(=O)[C@@H]2c3ccccc3C(=O)N(Cc3ccccc3)[C@H]2c2ccc(CO)cc2)cc1", "composite z-score": 1.55}, {"smiles": "COC(=O)C(CC#Cc1ccc2c(c1)[C@]1(C(=O)N2)[C@H](c2ccccc2OCCO)N2[C@H](c3ccccc3)[C@H](c3ccccc3)OC(=O)[C@H]2[C@@H]1C(=O)Nc1nc2ccccc2s1)C(=O)OC", "composite z-score": 1.52}, {"smiles": "COc1cc2c(cc1OC)CN(C(=O)[C@@H]1[C@H]3C(=O)O[C@H](c4ccccc4)[C@H](c4ccccc4)N3[C@H](c3ccc(OCCO)cc3)[C@@]13C(=O)Nc1ccc(C#CCCO)cc13)CC2", "composite z-score": 1.54}, {"smiles": "C[N+](C)(C)CCCCCCNC(=O)[C@H]1C[C@H]2C(=O)N3CCC[C@H]3C(=O)N2[C@H]1c1cccc(OCCO)c1", "composite z-score": 1.3}, {"smiles": "C=C(C(=O)CC[C@H](OC(=O)c1cccnc1)c1ccc(OCCO)cc1)C(C)C", "composite z-score": 1.55}, {"smiles": "C=C(COC)C(=O)CC[C@H](OC(=O)c1ccccc1-c1ccccc1C(=O)O)c1ccc(CO)o1", "composite z-score": 1.56}, {"smiles": "COC(=O)[C@@]1(Cc2ccccc2)[C@H]2c3cc(C(=O)N4CCCC4)n(Cc4ccc(OC(F)(F)F)cc4)c3C[C@H]2CN1C(=O)c1ccccc1", "composite z-score": 0.325}, {"smiles": "CO[C@H]1O[C@H](CO)[C@@H](OC(=O)c2ccc(Br)cc2)[C@@H]2OC(=O)[C@H](Cc3cccc(Br)c3)C/C=C/C[C@@H](Cc3cccc(Br)c3)C(=O)O[C@@H]12", "composite z-score": 1.47}, {"smiles": "Cc1ccc(N2C(=O)c3ccccc3[C@](C)(C(=O)NC(C)C)[C@@H]2c2ccc(CO)cc2)nc1", "composite z-score": 0.595}, {"smiles": "NC(=O)[C@@H]1[C@H]2C(=O)O[C@H](c3ccccc3)[C@H](c3ccccc3)N2[C@H](c2ccccc2OCCO)[C@@]12C(=O)Nc1ccc(C#CCCO)cc12", "composite z-score": -0.155}, {"smiles": "O=C1O[C@H](c2ccccc2)[C@H](c2ccccc2)N2[C@H]1[C@@H](C(=O)N1CCN(c3ncccn3)CC1)[C@]1(C(=O)Nc3ccc(C#CCCO)cc31)[C@H]2c1ccc(OCCO)cc1", "composite z-score": 1.54}, {"smiles": "CCCC=C(CCC)[C@@H](NS(=O)(=O)c1cccc2cccnc12)c1ccc(C(=O)OC)cc1", "composite z-score": 0.763}]}]}
